Experimental findings from PubChem BioAssay AID686978 (National Center for Advancing Translational Sciences (NCATS), 2013) are described below.

Each structure is given as a SMILES string. Out of some 420,000 compounds screened, about 64,000 (15%) were called active. Roughly 27% stayed inconclusive and do not appear here. The list is a sample of the results. A number with no mark means an inactive call. The call rests on the fitted dose curve; in most records, active means well fitted inhibition curve with a large enough effect; inconclusive means small, poorly fitted or top-dose-only effect; inactive means flat fitted curve, though single readings scatter.
On the % scale 0 is the no-effect control and ±100 the full control effect; potency means the concentration at half of the fitted maximal effect.

This assay in a line: qHTS for Inhibitors of human tyrosyl-DNA phosphodiesterase 1 (TDP1): qHTS in cells in absence of CPT. Further: nearly all actives have a fitted effect of over 55% in size. Particulars: DT40 Tdp1-/- hTDP1 cells, no CPT, ATP luminescence, 48 h; activity change, negative = growth inhibition: at 46.2 µM (top of the series). The gist of the method: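 A cellular qHTS used chicken DT40 cells lacking endogenous Tdp1 but carrying stably transfected human TDP1. Compounds were applied without camptothecin, and cell growth kinetics were judged by ATP-dependent luminescence after ≥48 hr.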
(In general: qHTS replaces the single test concentration by a dilution series.)
For `CC(C)Oc1ccc(/C=N/NC(=O)c2nnn(-c3nonc3N)c2CN(C)C2CCCCC2)cc1`, the “activity change, negative = growth inhibition” value was -11.7%.
Still for that read-out and setting: next, `CN(C(=O)CN1C(=O)S/C(=C\c2ccccc2F)C1=O)C1CCS(=O)(=O)C1` (stereo unspecified): -1.69%; `CN1C(=O)[C@H]2[C@@H](C3CC3)N3C(=O)CN(Cc4ccccc4)C(=O)[C@@]3(C)[C@H]2C1=O`: 2.76%.
Same read-out and setting: the value for `Cc1ccc(C)c(NC2=NCC(=O)N2c2ccc3c(c2)OCCO3)c1` was -0.0277%; that for `CCOCC(=O)NCc1ccc2c(c1)cc(C)n2C` was -13.3%; that for `CCOC(=O)N1CCN(Cc2oc(CO)cc(=O)c2O)CC1` was 3.91%.
For `Cc1cc(C(=O)N2CCN(c3ccccn3)CC2)c(C)o1`, the Potency is 12.6 µM (active).
Consider `Cc1cc(C)cc(NC(=S)NCCCN2CCOCC2)c1`, for which the “activity change, negative = growth inhibition” value was 1.47%.
Same read-out and setting: next, `CCc1ccc(NC2Nc3cc(C)nn3S2)cc1` (stereo unspecified): -0.765%.
On to `COc1ccc(NC(=O)CN(C)C(=O)c2cccc(S(=O)(=O)N3CCN(c4ccccc4)CC3)c2)cc1`, for which the Potency was 20.6 µM (active).
As to `CCS(=O)(=O)n1nc(-c2ccccc2)nc1SCc1ccccc1`, the “activity change, negative = growth inhibition” value was -12.3%.
On to `CC(C)c1ccc(S(=O)(=O)NC2CCCC2)cc1`, for which the “activity change, negative = growth inhibition” value was -9.9%.
With `CCOC(=O)CNC(=O)CSc1ccc2nnc(-c3cccnc3)n2n1`, the “activity change, negative = growth inhibition” value is -1.35%.
Regarding `Cc1noc(C)c1S(=O)(=O)N(C)C[C@H]1Oc2c(NC(=O)Nc3ccc4c(c3)OCO4)cccc2C(=O)N([C@H](C)CO)C[C@@H]1C`, the “activity change, negative = growth inhibition” value is -22%.
In the case of `O=C(CSc1nc2c(cnn2-c2ccc(F)cc2)c(=O)[nH]1)N1CCCCCC1`, the “activity change, negative = growth inhibition” value was -16.2%.
Still for that read-out and setting: the value for `O=C(c1cn(CC2CCCN(Cc3cc4ccccc4s3)C2)nn1)N1CCCC1` (stereo unspecified) was -9.65%.
Regarding `O=C(COC(=O)C1CC2CCCC(C1)C2=O)NC(=O)c1ccccc1` (stereo unspecified), the “activity change, negative = growth inhibition” value was -1.16%.
For `Cc1cc(C)c2c(=O)n3c(nc2c1)C(CC(C)C)NC(=O)c1cc2ccccc2cc1-3` (stereo unspecified), the Potency was 4.61 µM (active).
Consider `CCN1C(=O)[C@H]2[C@@H](c3ccc(C(F)(F)F)cc3)N[C@]3(CCCN(Cc4ccc(Br)cc4)C3=O)[C@H]2C1=O`, for which the Potency is 9.2 µM (active).
Consider `COCOCCn1cc(CN2CCS(=O)(=O)N(Cc3ccc(-c4ccc(OC)cc4)cc3)C(CC(C)C)C2=O)nn1` (stereo unspecified), for which the Potency was 10.3 µM (active).
With `CC1(C)NC(=O)N(CCOc2cccc(Oc3ccccc3)c2)C1=O`, the “activity change, negative = growth inhibition” value is -8.49%.
Still for that read-out and setting: next, `CCOC(=O)[C@H]1[C@H]2COc3ccccc3[C@@H]2N2C(=O)CN(Cc3ccccc3)C(=O)[C@@]12C`: -21.1%; `O=C(NCCc1cccc(F)c1)C1CC(O)CN1C(=O)Nc1ccccc1` (stereo unspecified): -11.9%.
`CCn1c(C)cc(=O)cc1-c1ccc(Cl)cc1`: the “activity change, negative = growth inhibition” value is 2.38%.
Regarding `COc1cccc(C(=O)Nc2nnc(S(=O)(=O)N(C)c3ccccc3)s2)c1`, the “activity change, negative = growth inhibition” value is -5.94%.
Consider `CC(C)OC(=O)CC(=O)CC(O)c1cccc([N+](=O)[O-])c1` (stereo unspecified), for which the “activity change, negative = growth inhibition” value was -12.4%.
Take `O=C(CN1C(=O)/C(=C\c2ccccc2F)SC1=S)Nc1nc2ccccc2s1`: the “activity change, negative = growth inhibition” value was -16.7%.
Same read-out and setting: next, `O=C1NCC(Nc2ccccc2)C(=O)N1` (stereo unspecified): 12.2%; `Cc1ccc(N2C(=O)SC(N(CC(=O)O)c3ccc(C)cc3)C2=O)cc1` (stereo unspecified): -0.545%.
For the compound `CC[n+]1cc(C)ccc1/C=C/c1ccc(N(C)C)cc1`, the Potency was 0.0259 µM (active).
As for `COCCN(C(=O)CCC(=O)Nc1nccs1)C(C(=O)NCCC(C)C)c1ccc(F)cc1` (stereo unspecified), the “activity change, negative = growth inhibition” value is -22.3%.
Still for that read-out and setting: the value for `CC(=O)C1=C(C)NC(=O)NC1c1cc(Br)ccc1OCC#N` (stereo unspecified) was 1.02%.
With `CCc1ccc(C2C(C(=O)Nc3ccccc3)=C(C)Nc3c(C(=O)Nc4ccc(C)cc4)cnn32)cc1` (stereo unspecified), the Potency is 23.1 µM (active).
On to `Cc1ccc(N(C)C(=O)C2CCN(S(=O)(=O)c3ccc4c(c3)CCCN4C(=O)C3CCC3)CC2)cc1`, for which the Potency was 16.4 µM (active).
On to `CC(CC(=O)Nc1ccccc1)n1ccnc1` (stereo unspecified), for which the “activity change, negative = growth inhibition” value was 36.8%.
In the case of `O=C(NNC(=O)c1cnccc1C(F)(F)F)c1ccc(Cl)cc1`, the “activity change, negative = growth inhibition” value was -14.1%.
As to `Cc1cccc(NC(=O)N2CCN(C)c3ncccc32)c1C`, the “activity change, negative = growth inhibition” value is -13.9%.
On the same count and under the same terms, next, `CCCCN1CCNC1=S`: -4.02%.
Regarding `COC(=O)c1noc(C)c1-c1ccnn1C(=O)c1ccc(Cl)cc1`, the “activity change, negative = growth inhibition” value is 3.11%.
On to `COc1ccccc1N(CC(=O)Nc1c(C)n(C)n(-c2ccccc2)c1=O)S(=O)(=O)c1ccccc1`, for which the “activity change, negative = growth inhibition” value is -2.53%.
On the same count and under the same terms, the value for `Cc1ccccc1S(=O)(=O)Cc1ccc(C(=O)NCCN2CCCCC2C)o1` (stereo unspecified) was -13.1%.
The same measure, in the same setting: the value for `O=C(CSc1ccc([N+](=O)[O-])cn1)Nc1ccc(N2CCOCC2)c(Cl)c1` was -0.829%.
As for `COc1cc(CN2CCCN(C)CC2)c([N+](=O)[O-])cc1OC`, the “activity change, negative = growth inhibition” value was -12.1%.
Still for that read-out and setting: the value for `CCOC(=O)c1nc(N)sc1C(=O)OCC` was -2.51%; that for `Cc1cc(=O)oc(C)c1C(=O)NC1CC(C)(C)NC(C)(C)C1` was -1.14%; that for `CC1=C(C(=O)OCc2ccccc2)C(c2ccc(C(F)(F)F)cc2)NC(=O)N1CCCCCC(=O)O` (stereo unspecified) was -0.318%.
In the case of `CC(=O)Nc1ccc(NC(=O)CSc2nnc(C3CC3)n2-c2ccccc2)cc1`, the “activity change, negative = growth inhibition” value is -15.9%.
Regarding `O=[N+]([O-])c1ccc(N2CCN(S(=O)(=O)c3ccccc3)CC2)cc1N1CCc2ccccc2C1`, the “activity change, negative = growth inhibition” value was -4.16%.
On to `CC1(c2ccccc2)NC(=O)N(CC(=O)N2CC(=O)Nc3ccccc32)C1=O` (stereo unspecified), for which the “activity change, negative = growth inhibition” value was -10.4%.
Still for that read-out and setting: the value for `CS(=O)(=O)c1ccc2nc(NC(=O)c3ccc(N4CCCC4=O)cc3)sc2c1` was -0.935%.
Still for that read-out and setting: the value for `Cc1cnc(C(=O)OCC(=O)NCCCc2ccccc2)cn1` was -4.9%.
